Assay results as given in PubChem BioAssay (NCATS).
Values joined by “and” are separate entries in the source; they are usually repeats but may differ in a detail not shown here. Identical values can stand only once. Inconclusive results are not listed. Unmarked numbers belong to inactive results. Active and inactive are the calls of the source. Calls follow the shape of the dose curve; as a rule, active = well fitted inhibition curve with a large enough effect; inconclusive = small, poorly fitted or top-dose-only effect; inactive = flat fitted curve, though single readings scatter.

Key:
CRL-7250 = normal cell line; assay: Cytotoxic Profiling of Annotated Libraries Using Quantitative High-Throughput Screening (AID 1296008); settings: Five cell lines viability, CellTiter-Glo ATP luminescence, 48-72 h; max response: hits give low values; also: potency is read from the fitted curve at half-maximal effect; as to max response: % is scaled to controls: 0 for no effect and ±100 for the full control effect
In short: (§1)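 Cytotoxicity was measured as CellTiter-Glo ATP luminescence, read after 10 min at room temperature. Compound treatment of the cells lasted 48 or 72 hr at 37 degrees Celsius in a qHTS format.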

HaCat [1] = assay: as above; settings: Five cell lines viability, CellTiter-Glo ATP luminescence, 48-72 h; max response: hits give low values
In short: as §1

NIH3T3 = assay: as above; settings: Five cell lines viability, CellTiter-Glo ATP luminescence, 48-72 h; max response: hits give low values
In short: as §1

HACAT [2] = assay: qHTS assay to identify novel small-molecules to repurpose for Merkel cell carcinoma treatment (AID 1296009); settings: MCC and control cell lines, CellTiter-Glo viability, 72 h; at 44.8 µM (top of the series) unless noted
In short: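 Cell viability, measured as CellTiter-Glo luminescence, was normalized between DMSO and no-cell wells. The cells had been exposed to 8- or 11-point compound dilutions for 72 hr at 37 degree celsius.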

KB-3-1 = assay: Cytotoxic Profiling of Annotated Libraries Using Quantitative High-Throughput Screening (AID 1296008); settings: Five cell lines viability, CellTiter-Glo ATP luminescence, 48-72 h; max response: hits give low values; also: potency is read from the fitted curve at half-maximal effect; as to max response: % is scaled to controls: 0 for no effect and ±100 for the full control effect
In short: as §1
Also: nearly all actives have a fitted effect of over 60% in size.

## O=C(NCCCCN1CCN(c2cccc(Cl)c2Cl)CC1)c1cc2ccccc2s1
CRL-7250
  max response: -20.7%
HaCat [1]
  outcome: inactive
NIH3T3
  max response: -29.5%
HACAT [2]
  outcome: inactive

## C/C=C/CCC1Cc2cc(O)c(CCCC)c(O)c2C(=O)O1 (stereo unspecified)
CRL-7250
  outcome: inactive
HaCat [1]
  outcome: inactive
NIH3T3
  max response: 2.45%
HACAT [2]
  outcome: inactive

## CC(=O)OC1C(OC(=O)c2ccccc2)C2C(=C(C)CCC2(C)C)C23CCC(C)(C2)C(=O)CC13 (stereo unspecified)
CRL-7250
  max response: -34.2%
HaCat [1]
  max response: -3.85%
NIH3T3
  max response: -18.4%

## C/C=C/[C@@H]1C=C[C@@H]2C[C@H](C)CC[C@H]2[C@]1(C)/C(O)=C1/C(=O)[C@@H](CO)N(C)C1=O
CRL-7250
  outcome: inactive
HaCat [1]
  max response: 3.96%
NIH3T3
  outcome: inactive

## COC(=O)CC(O)CC(O)/C=C/c1c(C)ccc2c1C(OC(C)=O)CC(C)C2 (stereo unspecified)
CRL-7250
  Potency: 4.04 µM (active)
HaCat [1]
  outcome: inactive
NIH3T3
  outcome: inactive
HACAT [2]
  outcome: inactive

## O=C(NCc1nc2ccccc2c(=O)n1-c1ccc(F)cc1)Nc1ccc(Cl)c(C(F)(F)F)c1
CRL-7250
  outcome: inactive
HaCat [1]
  outcome: inactive
NIH3T3
  max response: -1.1%
HACAT [2]
  outcome: inactive

## CC(C)CCCCC(=O)N[C@@H](CO)C(=O)N[C@@H](CC(C)C)C(=O)[C@@]1(CO)CO1
CRL-7250
  max response: -2.59%
HaCat [1]
  outcome: inactive
NIH3T3
  max response: -2.24%
HACAT [2]
  outcome: inactive

## COc1cc(N(C)CCN(C)C)c(N)cc1Nc1nccc(-c2cn(C)c3ccccc23)n1
CRL-7250
  max response: -5.14%
HaCat [1]
  max response: -1.2%
NIH3T3
  outcome: inactive

## CCOC(=O)c1ccc(OCCC2CCN(c3ccc(C)nn3)CC2)cc1
CRL-7250
  max response: -21.9%
HaCat [1]
  outcome: inactive
NIH3T3
  max response: -0.794%
HACAT [2]
  outcome: inactive

## O=C(Nc1nc2ccc([N+](=O)[O-])cc2s1)C1CCCCC1
CRL-7250
  max response: -7.28%
HaCat [1]
  outcome: inactive
NIH3T3
  max response: -1.61%
HACAT [2]
  outcome: inactive

## CC(=O)NC[C@H]1CN(c2ccc(N3CCSCC3)c(F)c2)C(=O)O1
CRL-7250
  max response: 3.86%
HaCat [1]
  outcome: inactive
NIH3T3
  outcome: inactive
HACAT [2]
  outcome: inactive

## Cc1cc(C(=O)Cn2cc(C#N)ccc2=O)c(C)n1Cc1ccccc1
CRL-7250
  max response: -5.73%
HaCat [1]
  outcome: inactive
NIH3T3
  outcome: inactive
HACAT [2]
  outcome: inactive

## Cc1ccc(C(C)C)c(O[C@@H]2O[C@H](CO)[C@@H](O)[C@H](O)[C@H]2O)c1
CRL-7250
  Potency: 16.1 µM (active)
HaCat [1]
  max response: -17.5%
NIH3T3
  max response: 2.1%

## CCc1ccc(-c2nc(CSCC(=O)NCCc3ccccc3)c(C)o2)cc1
CRL-7250
  max response: 2.64%
HaCat [1]
  outcome: inactive
NIH3T3
  max response: -12.1%
HACAT [2]
  outcome: inactive

## Cc1c(NC(=O)OCC2COCCN2)cn2ncnc(Nc3ccc4c(cnn4Cc4cccc(F)c4)c3)c12 (stereo unspecified)
CRL-7250
  max response: -30.6%
KB-3-1
  max response: -18.9%

## O=C(Nc1cccc2cccnc12)c1ccc(N2C(=O)[C@@H]3C4C=CC(C4)[C@@H]3C2=O)cc1
CRL-7250
  Potency: 1.3 µM (active)
KB-3-1
  max response: -2.67%

## O[C@@](Cc1ncc(CC2(C(F)(F)F)CC2)[nH]1)(c1ccc(-n2cccn2)cc1)C(F)(F)F
CRL-7250
  outcome: inactive
HaCat [1]
  outcome: inactive
NIH3T3
  max response: -24.1%
HACAT [2]
  outcome: inactive

## O=C(Nc1ccc(Cl)cc1)Nc1cccc(-c2cccc(N3CCCC3)n2)c1
CRL-7250
  max response: -4.95%
HaCat [1]
  outcome: inactive
NIH3T3
  max response: 1.43%
HACAT [2]
  outcome: inactive

## Cc1ccnn1-c1ccc(C(=O)N2CCN(S(=O)(=O)c3ccc(Cl)c(C(F)(F)F)c3)CC2)cc1
CRL-7250
  outcome: inactive
KB-3-1
  max response: -18.8%
NIH3T3
  max response: -5.12%

## CNc1nc(NCc2ccc(NS(C)(=O)=O)cc2Cl)cc(-c2ccccn2)n1
CRL-7250
  Potency: 20.6 µM (active)
HaCat [1]
  outcome: inactive
NIH3T3
  max response: -15.9%
HACAT [2]
  outcome: inactive

## O=C(NO)c1ccc(CC(=O)N(CCO)c2ccccc2)cc1
CRL-7250
  max response: 0.727%
HaCat [1]
  outcome: inactive
NIH3T3
  max response: -4.33%
HACAT [2]
  outcome: inactive

## Cc1cc(C)cc(-c2cnc3cc(Cl)c(-c4cccc(O)c4)cc3c2OCCCN)c1
CRL-7250
  max response: 3.3%
HaCat [1]
  outcome: inactive
NIH3T3
  max response: -0.922%
HACAT [2]
  outcome: inactive

## COc1ccnc(CS(=O)c2nc3cc(OC(F)F)ccc3[nH]2)c1OC (stereo unspecified)
CRL-7250
  max response: -13.2%
KB-3-1
  max response: -2.25% and -1.6%

## Cc1cc(C)c2c(c1)C(N(Cc1cc(C(F)(F)F)cc(C(F)(F)F)c1)c1nnn(C)n1)CCCN2CC1CCC(C(=O)O)CC1 (stereo unspecified)
CRL-7250
  max response: 2.9%
KB-3-1
  Potency: 14.6 µM (active)

## CC(C)=CCC[C@](C)(O[C@@H]1O[C@H](CO[C@@H]2OC[C@@H](O)[C@H](O)[C@H]2O)[C@@H](O)[C@H](O)[C@H]1O)[C@H]1CC[C@]2(C)[C@@H]1[C@H](O)C[C@@H]1[C@@]3(C)CC[C@H](O[C@@H]4O[C@H](CO)[C@@H](O)[C@H](O)[C@H]4O)C(C)(C)[C@@H]3CC[C@]12C
CRL-7250
  max response: -26.7%
KB-3-1
  max response: 5.08%

## CCCC(Nc1nc(-c2ccc(NC(=O)NCC)c(OC)c2)ncc1C)c1cccnc1 (stereo unspecified)
CRL-7250
  Potency: 0.206 µM (active)
KB-3-1
  Potency: 0.146 µM (active)

## COc1ccc([C@H]2Cc3cccc(O)c3C(=O)O2)cc1OC
CRL-7250
  max response: -21.6%
KB-3-1
  max response: 2.52%

## CCCCc1c(-c2ccc(OC)cc2)[nH]c2nccnc12
CRL-7250
  outcome: inactive
KB-3-1
  max response: 2.93%
